# Calls of active or inactive are those of the source. How the source made its calls: active means hit-call score of the fitted dose curve at least 0.9, where 1 is the maximum; inactive means score below 0.9.
# Assay: ATG_TAL_CIS: Attagene CIS-FACTORIAL HepG2 Assay for human TAL Basal Promoter (AID 2282966);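 further: background control endpoint measuring basal TAL promoter reporter mRNA not a specific factor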
# Conditions: HepG2 Attagene cis-factorial TAL promoter reporter; actives raise or lower the signal
# How it was run: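 RT-PCR plus capillary electrophoresis quantifies reporter mRNA induction in transiently transfected HepG2 cells after 24 h chemical treatment. DMSO serves as negative control and baseline for bidirectional fitting.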
row,SMILES,outcome
1,C=C(C)[C@H]1Cc2c(ccc3c2O[C@@H]2COc4cc(OC)c(OC)cc4[C@@H]2C3=O)O1,inactive
2,COP(=O)(OC)OC(Br)C(Cl)(Cl)Br (stereo unspecified),inactive
3,CN(C)C(=O)Nc1cccc(C(F)(F)F)c1,inactive
4,S=C1NCCN1,inactive
5,CNC(=O)ON=C(C)SC,inactive
6,O=c1ccc(=O)[nH][nH]1,inactive
7,CCOP(=S)(OCC)Oc1ccc2c(C)c(Cl)c(=O)oc2c1,inactive
8,CSC1=N[C@@](C)(c2ccccc2)C(=O)N1Nc1ccccc1,inactive
9,CN1COCN(Cc2cnc(Cl)s2)C1=N[N+](=O)[O-],inactive
10,C[Si](Cn1cncn1)(c1ccc(F)cc1)c1ccc(F)cc1,inactive
11,CC(C)[C@H](C(=O)O[C@H](C#N)c1cccc(Oc2ccccc2)c1)c1ccc(Cl)cc1,inactive
12,O=C(O)c1cc(Oc2ccc(C(F)(F)F)cc2Cl)ccc1[N+](=O)[O-],inactive
13,Nc1nc(N)nc(NC2CC2)n1,inactive
14,CC(C1CC1)C(O)(Cn1cncn1)c1ccc(Cl)cc1 (stereo unspecified),inactive
15,CCOP(=S)(OCC)SCCSCC,inactive
16,C[N+]1(C)CCCCC1,inactive
17,CCOP(=S)(OCC)Oc1cc(C)nc(C(C)C)n1,inactive
18,FC(F)C(F)(F)OCC(Cn1cncn1)c1ccc(Cl)cc1Cl (stereo unspecified),inactive

row,SMILES,outcome
1,CSc1nnc(C(C)(C)C)c(=O)n1N,inactive
2,CCOP(=S)(OCC)Oc1ccc([N+](=O)[O-])cc1,inactive
3,CCOP(=O)(OCC)Oc1cc(C)nc(C(C)C)n1,inactive
4,CCNc1nc(Cl)nc(NC(C)(C)C#N)n1,inactive
5,COc1cccc(C(=O)NN(C(=O)c2cc(C)cc(C)c2)C(C)(C)C)c1C,inactive
6,CC(C)=CC1C(C(=O)OCN2C(=O)C3=C(CCCC3)C2=O)C1(C)C (stereo unspecified),inactive
7,CN(C)NC(=O)CCC(=O)O,inactive
8,CCC(=NOC/C=C/Cl)C1=C(O)CC(C2CCOCC2)CC1=O (stereo unspecified),inactive
9,CC1=NNC(=O)N(/N=C/c2cccnc2)C1,inactive
10,CCOC(=O)CC(SP(=O)(OC)OC)C(=O)OCC (stereo unspecified),inactive
11,CCCCOC(=O)c1ccccc1C(=O)O,inactive
12,CCCOCC(=Nc1ccc(Cl)cc1C(F)(F)F)n1ccnc1,inactive
13,CN(C)[C@@H]1C(=O)C(C(N)=O)=C(O)[C@@]2(O)C(=O)C3=C(O)c4c(O)cccc4[C@@](C)(O)[C@H]3[C@H](O)[C@@H]12,inactive
14,CC(Oc1cccc(Cl)c1)C(=O)O (stereo unspecified),inactive
15,COc1ccc(C(=CC(=O)N2CCOCC2)c2ccc(Cl)cc2)cc1OC,inactive
16,Cc1nn(-c2cc(NS(C)(=O)=O)c(Cl)cc2Cl)c(=O)n1C(F)F,inactive
17,CCOC(=O)COc1cc(-c2nn(C)c(OC(F)F)c2Cl)c(F)cc1Cl,inactive
18,CC(=NC#N)N(C)Cc1ccc(Cl)nc1,inactive

# Source: PubChem BioAssay (EPA / NIEHS)
